# Calls of active or inactive are those of the source. No rule for the calls is given here.
# Target: Protein kinase 7 (PK7), Plasmodium falciparum 3D7 (PF3D7_0213400) (UniProt Q7YTF7)
# Assay: inhibition of Plasmodium PK7 catalytic activity – biochemical, TCAMS antimalarial set, Kinase-Glo luminescence (AID 1159587)
# Settings: recombinant PfPK7, Kinase-Glo ATP depletion luminescence
# Sequence of Protein kinase 7 (PK7), Plasmodium falciparum 3D7 (PF3D7_0213400) (Q7YTF7 1-343): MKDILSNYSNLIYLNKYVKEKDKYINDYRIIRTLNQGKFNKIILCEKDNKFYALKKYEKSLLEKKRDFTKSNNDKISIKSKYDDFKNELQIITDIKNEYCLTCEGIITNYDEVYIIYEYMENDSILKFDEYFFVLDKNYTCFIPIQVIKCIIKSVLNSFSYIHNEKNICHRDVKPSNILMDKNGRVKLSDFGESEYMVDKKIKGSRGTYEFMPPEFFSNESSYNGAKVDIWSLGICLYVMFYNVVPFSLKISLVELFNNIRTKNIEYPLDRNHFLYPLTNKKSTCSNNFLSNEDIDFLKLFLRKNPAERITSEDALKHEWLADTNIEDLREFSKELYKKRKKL
row,Structure (SMILES),outcome
1,COc1cccc(C(=O)[C@H]2C[C@@H]2CN(C)CCC(O)c2ccc(Cl)c(Cl)c2)c1 (stereo not given in full),inactive
2,Cc1ccc(Cn2ncc(N3CCC(N)CC3)c(Cl)c2=O)cc1NC(=O)Nc1ccc(-c2ccccc2)cc1,inactive
3,CN(C)Cc1ccc(O)c(-c2ccc(C(C)(C)C)cc2)n1,inactive
4,COc1cc2nc(NCCCN3CCCCC3)nc(NCc3ccccc3)c2cc1OC,inactive
5,CC(C)CCN1CCC(Oc2ccc(NC(=O)c3cccs3)cc2Cl)CC1,inactive
6,N#Cc1ccc(N[C@@H](CC2CCCCC2)C(=O)N[C@@H]2CCCc3ccccc32)c2ccccc12,inactive
7,Cc1ccc(NC(=O)c2ccc3ncccc3c2)cc1OC1CCN(Cc2ccc(F)cc2)CC1,inactive
8,CCOc1ccc(-c2nc(NC(=O)COc3ccc(OC)cc3)sc2C)cc1,inactive
9,O=C(Nc1ccc2c(c1)CCC2)c1ccc(CN2CCCN(Cc3cccc(O)c3)CC2)cc1,inactive
10,CN1CCN(c2ccnc3cc4c(cc23)N(C(=O)Nc2ccc(-c3ccncc3)c3ccccc23)CC4)CC1,inactive
11,Clc1ccc(OCCC2CCN(CCCCCCN3CCCCC3)CC2)cc1Cl,inactive
12,Cc1cc(N2CCCC2=O)ccc1-c1ccc(C(=O)N2CCC(Oc3cccc(Cl)c3)CC2)cc1,inactive
13,c1ccc(CCNCc2ccc(-c3cccc(CNc4ccc5ncccc5c4)c3)cc2)cc1,inactive
14,CC(C)(C)OC(=O)N1CCN(c2ccccc2NC(=O)c2cccc(C(F)(F)F)c2Oc2ccc(F)cc2)CC1,inactive
15,N#CCCN1CCN(Cc2ccc(-c3ccc(-c4nc5ccc(F)cc5[nH]4)s3)cc2)CC1,inactive
16,CCOC(=O)NC1=NC(C)(C)N(OCCCOc2cc(Cl)c(Cl)cc2Cl)C(N)=N1,inactive
17,Cc1ccc(-n2c(=O)c3cccnc3n2CC(=O)Nc2cccc(C)c2C)cc1,inactive
18,COc1cccc(NC(=O)Cn2c(C)c(C#N)c3ccccc32)c1,inactive
19,CN(C)CC(O)C(O)(c1ccccc1)c1ccc(F)cc1 (stereo not given),inactive
20,Cc1[nH]c(C)c(Cc2ccc(Oc3ccc(OC(F)(F)F)cc3)cc2)c(=O)c1Br,inactive

row,Structure (SMILES),outcome
1,C=CCC(C)n1ncc2c3c(N)nc(N)nc3ccc21 (stereo not given),inactive
2,CC(C)N1CCN(c2ccc(OCCCCN3CCN(c4cccc(Cl)c4Cl)CC3)c(C(F)(F)F)c2)CC1,inactive
3,FC(F)(F)c1ccc2nc(-c3cccc(-c4cccc(CNCCc5ccncc5)c4)c3)[nH]c2c1,inactive
4,O=C(C=Cc1ccccc1)Nc1ccc(C#CC=Cc2ccc(NC(=O)C=Cc3ccccc3)cc2)cc1,inactive
5,CC1CN(Cc2ccccc2)CCN1c1ccc(NC(=O)c2cccs2)cc1 (stereo not given),inactive
6,CC1(C)N=C(N)N=C(N)C1c1ccc(Cl)c(Cl)c1 (stereo not given),inactive
7,CN1CCC(NCc2ccc(-c3ccc(S(=O)(=O)NCc4ccccc4)cc3)cc2)CC1,inactive
8,CC(C)CCN1CCC(Oc2cccc(NC(=O)c3ccc(C(F)(F)F)cc3)c2)CC1,inactive
9,Cc1cccc2[nH]c(-c3ccc(-c4cccc(NC(=O)Cc5cnc[nH]5)c4)cc3)nc12,inactive
10,O=C(Nc1ccccc1N1CCOCC1)c1ncoc1-c1ccccc1C(F)(F)F,inactive
11,COc1cccc(C2(c3cccc(OC)c3)N=C(N)N(CCCc3ccccc3)C2=O)c1,inactive
12,Cc1cccc2[nH]c(-c3ccc(-c4ccc(CN5CCN(CC6CCCN(C)C6)CC5)cc4)cc3)nc12 (stereo not given),inactive
13,O=S(=O)(Nc1ccc(CCN2CCC(N3CCCCC3)CC2)cc1)c1ccc2ccccc2c1,inactive
14,CCCc1ccc(S(=O)(=O)NC2CCN(C(=O)Nc3ccc(I)cc3)CC2)cc1,inactive
15,CNC(=O)c1cnc(Nc2ccc(N3CCN(C)CC3)c(C)c2)nc1NC,inactive
16,C[C@H]1CN(Cc2cccc(-c3cc(CNC(=O)c4cccc(CC5CCN(C)CC5)c4)ccc3F)c2)CCN1C,inactive
17,C=CCn1c(=N)c(C(=O)NC2CCCCC2)cc2c(=O)n3cccc(C)c3nc21,inactive
18,O=C(/C=C/c1ccc(Cl)c(Cl)c1)N1CCC(CCN2CCc3[nH]c4ccccc4c3C2)CC1,inactive
19,CCC(C)OC(=O)C1=C(C)NC2=C(C(=O)CC(c3ccc(OC)c(OC)c3)C2)C1c1ccc(O)cc1 (stereo not given),inactive
20,CCc1ccc(N2C(=O)C3C(Cc4ccc(OC(C)(C)C)cc4)NC4(C(=O)N(Cc5ccccc5)c5ccc(F)cc54)C3C2=O)cc1 (stereo not given),inactive

# Source: PubChem BioAssay
